Reference: PubChem BioAssay (NCI)
About 83,000 compounds went through this panel and 20% of them were active in at least one assay; those are over-represented in the sample as a whole.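 Cells were grown in 96-well plates and exposed to the test compound at a single concentration for 48 hours; results are reported as percent growth, with values below 10 considered active.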 The source made the active and inactive calls.

Columns and labels:
Assay in all cases: NCI-60 one-dose screen, 48 h (100 = growth as untreated, 0 = no growth, -100 = all killed)
Details in all cases: 10 µM
SR leukemia = system: SR leukemia
RPMI-8226 leukemia = system: RPMI-8226 leukemia
OVCAR-8 ovarian = system: OVCAR-8 ovarian
OVCAR-5 ovarian = system: OVCAR-5 ovarian
OVCAR-4 ovarian = system: OVCAR-4 ovarian
SK-OV-3 ovarian = system: SK-OV-3 ovarian
IGROV1 ovarian = system: IGROV1 ovarian
OVCAR-3 ovarian = system: OVCAR-3 ovarian
HS 578T breast = system: HS 578T breast
NCI/ADR-RES ovarian = system: NCI/ADR-RES ovarian

Measured: growth

O=C(CSc1nnc(-c2ccc3nc(-c4ccccc4)[nH]c3c2)o1)Nc1ccc(Br)cc1
inactive: SR leukemia 32.1% | RPMI-8226 leukemia 41% | OVCAR-8 ovarian 24.8% | OVCAR-5 ovarian 86.1% | OVCAR-4 ovarian 81.3% | SK-OV-3 ovarian 80% | IGROV1 ovarian 80.4% | OVCAR-3 ovarian 73.9% | HS 578T breast 79.6% | NCI/ADR-RES ovarian 78.1%

O=C(NO)c1ccc(Cn2ccc3c(Nc4ccccc4)ncnc32)cc1
inactive: SR leukemia 11.9% | RPMI-8226 leukemia 20.3% | OVCAR-4 ovarian 38.7% | OVCAR-3 ovarian 19.7%
active: OVCAR-8 ovarian -21.4% | OVCAR-5 ovarian 0.443% | SK-OV-3 ovarian -7.35% | IGROV1 ovarian -30.8% | HS 578T breast 9.25% | NCI/ADR-RES ovarian -29.4%

Cc1cc(C(F)(F)F)ccc1C(=O)Nc1sc2c(c1C#N)CCC(=O)C2
active: SR leukemia -9.8% | RPMI-8226 leukemia 2.68% | OVCAR-8 ovarian -9.16% | OVCAR-5 ovarian -33.3% | OVCAR-4 ovarian -39.7% | SK-OV-3 ovarian -18.9% | IGROV1 ovarian -5.43% | OVCAR-3 ovarian -48.2% | HS 578T breast -7.86% | NCI/ADR-RES ovarian -24.8%

CC1(C)[C@@H](NCO)CC[C@]2(C)[C@H]3C(=O)C=C4[C@@H]5C[C@](C)(CO)CC[C@]5(C)CC[C@@]4(C)[C@]3(C)CC[C@@H]12
inactive: SR leukemia 10.3% | OVCAR-8 ovarian 70.9% | OVCAR-5 ovarian 66.1% | OVCAR-4 ovarian 55.4% | SK-OV-3 ovarian 92.8% | IGROV1 ovarian 53.8% | OVCAR-3 ovarian 85.4% | HS 578T breast 44% | NCI/ADR-RES ovarian 56%
active: RPMI-8226 leukemia -1.48%

Cc1ccc2nc(-c3ccc(-c4nnc(SCC(=O)Nc5ccc(Br)cc5)o4)cc3)[nH]c2c1
inactive: SR leukemia 16.1% | RPMI-8226 leukemia 41.3% | OVCAR-8 ovarian 20.4% | OVCAR-5 ovarian 92.4% | OVCAR-4 ovarian 76.8% | SK-OV-3 ovarian 72.1% | IGROV1 ovarian 91.2% | OVCAR-3 ovarian 82.9% | HS 578T breast 70.8% | NCI/ADR-RES ovarian 61.3%

CC(=O)c1cc(C(=O)c2ccc3c(c2)NC(=O)CO3)n2ccc3ccccc3c12
inactive: SR leukemia 63.2% | RPMI-8226 leukemia 62.7% | OVCAR-8 ovarian 50.3% | OVCAR-5 ovarian 85.7% | OVCAR-4 ovarian 47.9% | SK-OV-3 ovarian 108% | IGROV1 ovarian 96.2% | OVCAR-3 ovarian 118% | HS 578T breast 63.1% | NCI/ADR-RES ovarian 69%

CC(C)c1ccc(C(=O)Nc2sc3c(c2C(N)=O)CCC(=O)C3=O)cc1
inactive: SR leukemia 72.8% | RPMI-8226 leukemia 85% | OVCAR-8 ovarian 94.2% | OVCAR-5 ovarian 114% | OVCAR-4 ovarian 91.5% | SK-OV-3 ovarian 89.4% | IGROV1 ovarian 72.4% | OVCAR-3 ovarian 87% | HS 578T breast 93.7% | NCI/ADR-RES ovarian 97.4%

CN1CCO/C1=C(/NC(=O)c1ccc(Cl)cc1)[P+](c1ccccc1)(c1ccccc1)c1ccccc1
inactive: SR leukemia 80.9% | RPMI-8226 leukemia 24.8% | OVCAR-8 ovarian 89% | OVCAR-5 ovarian 92.1% | OVCAR-4 ovarian 83.3% | SK-OV-3 ovarian 106% | IGROV1 ovarian 59.4% | OVCAR-3 ovarian 64.1% | HS 578T breast 93.7% | NCI/ADR-RES ovarian 103%

CCOc1ccc2ncc(C#Cc3cncc(C(=O)Nc4ccc(CN5CCN(C)CC5)c(C(F)(F)F)c4)c3)n2n1
active: SR leukemia 1.01% | RPMI-8226 leukemia -13.3% | OVCAR-8 ovarian -60.9% | OVCAR-5 ovarian -87% | OVCAR-4 ovarian -60.6% | IGROV1 ovarian -58.2% | OVCAR-3 ovarian -79.1% | HS 578T breast -28.2% | NCI/ADR-RES ovarian -70.1%
inactive: SK-OV-3 ovarian 45.7%

COc1ccc(C(=O)NC(=S)N2CCN(c3ncnc4c3cnn4-c3ccccc3)CC2)cc1
inactive: SR leukemia 12.3% | RPMI-8226 leukemia 72.6% | OVCAR-8 ovarian 51.3% | OVCAR-5 ovarian 79.3% | OVCAR-4 ovarian 54.1% | IGROV1 ovarian 66.4% | OVCAR-3 ovarian 83.1% | HS 578T breast 51% | NCI/ADR-RES ovarian 61.7%
active: SK-OV-3 ovarian 7.3%

COc1ccc(C(=O)/C=C/c2ccc(Cl)c(C(F)(F)F)c2)cc1S(N)(=O)=O
active: SR leukemia 8.87% | RPMI-8226 leukemia 2.54% | OVCAR-8 ovarian -73.4% | OVCAR-5 ovarian -100% | OVCAR-4 ovarian -99.7% | SK-OV-3 ovarian 9.96% | IGROV1 ovarian -91.5% | OVCAR-3 ovarian -66.5% | HS 578T breast -41.3% | NCI/ADR-RES ovarian -44%

Cc1ccn2c(C(=O)c3ccccc3)cc(-c3cc(-c4ccc(N(C)C)cc4)c(C#N)c(N)n3)c2c1
inactive: SR leukemia 75.9% | RPMI-8226 leukemia 82.5% | OVCAR-8 ovarian 15.1% | OVCAR-5 ovarian 83.4% | OVCAR-4 ovarian 45.5% | SK-OV-3 ovarian 65.2% | IGROV1 ovarian 86.3% | OVCAR-3 ovarian 58.2% | HS 578T breast 33.2% | NCI/ADR-RES ovarian 50.8%

CCCCSc1nc(Nc2ccc(/C(C)=N/NC(N)=S)cc2)c(C#N)c(-c2ccc(F)cc2)n1
inactive: SR leukemia 52.4% | RPMI-8226 leukemia 58.2% | OVCAR-5 ovarian 64.4% | OVCAR-4 ovarian 16.3% | SK-OV-3 ovarian 78.4% | IGROV1 ovarian 49.6% | OVCAR-3 ovarian 35.4% | HS 578T breast 28.8% | NCI/ADR-RES ovarian 37.5%
active: OVCAR-8 ovarian 7.66%

O=c1[nH]c2ccc(Cl)cc2cc1CSc1ccc(Nc2nccc(-c3ccc4ccccc4c3)n2)cc1
inactive: SR leukemia 88% | RPMI-8226 leukemia 69.1% | OVCAR-5 ovarian 95% | SK-OV-3 ovarian 126% | IGROV1 ovarian 99.4% | HS 578T breast 66.2% | NCI/ADR-RES ovarian 59.8%
active: OVCAR-8 ovarian 9.55% | OVCAR-4 ovarian -25.7% | OVCAR-3 ovarian -1.45%

COc1ccc(CN2[C@H](C(=O)NCCCCCCC(=O)NO)Cc3c([nH]c4ccccc34)[C@H]2C2CC2)cc1
active: OVCAR-8 ovarian 2.69% | OVCAR-5 ovarian -21.2% | SK-OV-3 ovarian -33.5% | IGROV1 ovarian -42.4% | OVCAR-3 ovarian 3.23% | HS 578T breast -1.3%
inactive: SR leukemia 16% | RPMI-8226 leukemia 15.7% | OVCAR-4 ovarian 40.6% | NCI/ADR-RES ovarian 61.9%

COc1cc(-c2nc3cc(Cl)c(Cl)cc3[nH]2)ccc1OCc1nnc(-c2ccc(Br)cc2)o1
active: SR leukemia -34.4% | RPMI-8226 leukemia -23.2% | OVCAR-4 ovarian -92.2% | SK-OV-3 ovarian -11.1% | OVCAR-3 ovarian -47.6% | HS 578T breast -22.5%
inactive: OVCAR-8 ovarian 15.7% | OVCAR-5 ovarian 39.6% | IGROV1 ovarian 42% | NCI/ADR-RES ovarian 22%

O=C(CSc1nnc(-c2c[nH]c3ccccc23)n1-c1ccccc1)c1ccc(Br)cc1
inactive: SR leukemia 90.8% | RPMI-8226 leukemia 54.4% | OVCAR-8 ovarian 43.5% | OVCAR-5 ovarian 58.3% | OVCAR-4 ovarian 46.2% | SK-OV-3 ovarian 48.6% | IGROV1 ovarian 64.1% | OVCAR-3 ovarian 42.5% | HS 578T breast 52.3% | NCI/ADR-RES ovarian 26.3%

COc1ccc2[nH]c(=O)c(CSc3ccc(Nc4nccc(-c5ccc(Cl)cc5)n4)cc3)cc2c1
inactive: SR leukemia 90.9% | RPMI-8226 leukemia 81.3% | OVCAR-8 ovarian 70.3% | OVCAR-5 ovarian 96.6% | OVCAR-4 ovarian 94.8% | SK-OV-3 ovarian 119% | IGROV1 ovarian 105% | OVCAR-3 ovarian 116% | HS 578T breast 63.8% | NCI/ADR-RES ovarian 73.7%

Cc1ccc(-c2cc(C(=O)N=Nc3c(O)[nH]c4ccc(Br)cc34)c3ccccc3n2)cc1
inactive: SR leukemia 10.4% | RPMI-8226 leukemia 60.8% | OVCAR-8 ovarian 56.5% | OVCAR-5 ovarian 99.7% | OVCAR-4 ovarian 71.9% | SK-OV-3 ovarian 107% | IGROV1 ovarian 52.9% | OVCAR-3 ovarian 79.2% | HS 578T breast 67.5% | NCI/ADR-RES ovarian 55%

Cc1ccc(/C=C/C(=O)c2ccc(NC(=O)CSc3nnc(-c4c[nH]c5ccccc45)n3-c3ccccc3)cc2)c(C)c1
inactive: SR leukemia 41.6% | RPMI-8226 leukemia 22.8% | OVCAR-5 ovarian 77.3% | OVCAR-4 ovarian 13.1% | SK-OV-3 ovarian 106% | IGROV1 ovarian 66.8% | OVCAR-3 ovarian 32% | HS 578T breast 67.8% | NCI/ADR-RES ovarian 64.2%
active: OVCAR-8 ovarian 1.17%

N#Cc1c(NC(=O)c2ccc(C(O)(C(F)(F)F)C(F)(F)F)cc2)sc2c1CCC(=O)C2
active: SR leukemia -6.36% | RPMI-8226 leukemia 6.42% | OVCAR-8 ovarian -7.08% | OVCAR-5 ovarian -60.8% | OVCAR-4 ovarian -29.6% | SK-OV-3 ovarian -38.9% | IGROV1 ovarian -27.6% | OVCAR-3 ovarian -53.1% | HS 578T breast -22% | NCI/ADR-RES ovarian -60.4%

O=C(CSc1nnc(-c2c[nH]c3ccccc23)n1-c1ccccc1)Nc1ccc(C(=O)/C=C/c2ccc(Br)cc2)cc1
active: RPMI-8226 leukemia 7.63%
inactive: SR leukemia 72.3% | OVCAR-8 ovarian 95.6% | OVCAR-5 ovarian 93.3% | OVCAR-4 ovarian 91.2% | SK-OV-3 ovarian 88.3% | IGROV1 ovarian 80.5% | OVCAR-3 ovarian 81% | HS 578T breast 82.2% | NCI/ADR-RES ovarian 94.9%

CCOC(=O)C(Cc1ccccc1)N1C(=O)/C(=C/N2N=C(c3ccc(OC)cc3)CC2c2ccc3ccccc3c2)SC1=S (stereo not given)
active: SR leukemia 6.53% | RPMI-8226 leukemia 4.07% | SK-OV-3 ovarian 9.93% | HS 578T breast 1.03%
inactive: OVCAR-8 ovarian 17.1% | OVCAR-5 ovarian 39.3% | OVCAR-4 ovarian 35.1% | IGROV1 ovarian 13% | OVCAR-3 ovarian 15.1% | NCI/ADR-RES ovarian 54.1%

CCCn1c(=O)c2[nH]c(-c3ccc(OCc4nc5ccccc5[nH]4)cc3)nc2n(CCC)c1=O
active: OVCAR-4 ovarian 3.46% | HS 578T breast -17.8%
inactive: SR leukemia 39% | RPMI-8226 leukemia 40% | OVCAR-8 ovarian 27.6% | OVCAR-5 ovarian 92.2% | SK-OV-3 ovarian 40.3% | IGROV1 ovarian 39.8% | OVCAR-3 ovarian 26.8% | NCI/ADR-RES ovarian 66.3%

CC(C)Sc1nc(NC2CC2)c(C#N)c(-c2ccccc2)n1
inactive: SR leukemia 99.8% | RPMI-8226 leukemia 94.2% | OVCAR-8 ovarian 30.8% | OVCAR-5 ovarian 92% | OVCAR-4 ovarian 27.6% | SK-OV-3 ovarian 88.8% | IGROV1 ovarian 74% | OVCAR-3 ovarian 86.5% | HS 578T breast 71.7% | NCI/ADR-RES ovarian 57.6%

O=C(CSc1nnc(-c2c[nH]c3ccccc23)n1-c1ccccc1)c1ccccc1
inactive: SR leukemia 81.6% | RPMI-8226 leukemia 81.3% | OVCAR-8 ovarian 14.7% | OVCAR-5 ovarian 88.6% | SK-OV-3 ovarian 85.6% | IGROV1 ovarian 55.1% | OVCAR-3 ovarian 60.8% | HS 578T breast 24.1% | NCI/ADR-RES ovarian 14.8%
active: OVCAR-4 ovarian -2.47%
